Compound activity from PubChem.
Sampled rows, rich in hits. Any-hit rate of the full collection: about 3.9%.
HSF-1 act: increases HSF-1 driven luciferase reporter signal. NIH3T3-HGL HSF-1 luciferase reporter, MG132, 8 h; 100% = twice DMSO control signal. actives 1.7% (n = 300,000). activation, % at 9 µM;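 active = mean replicate activation of at least 50% with a set share of replicates each reaching 50%; inconclusive = only one of those two conditions met; inactive = mean below 50% and too few replicates reaching it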;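 also: 0% = median of the neutral control wells and 100% = twice that signal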
esBAF inh: inhibitors of esBAF chromatin remodeling in mouse ES cells | reporter increase, % at 12.5 µM | Bmi1-luciferase knock-in reporter, 24 h; 100% = twice the neutral-well signal | actives 2% (n = 350,000); in the data active = activation above about 40%; inconclusive = no clear call, values can overlap the other calls;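 also: 0% = median of the plate's neutral control wells and 100% = double that signal; a rise in the Bmi1 reporter signal indicates esBAF inhibition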
Wnt act: activators of Wnt/beta-catenin signaling | Wnt/beta-catenin reporter cell assay, activator, plate reader | activation, % at 9.35 µM | actives 1.2% (n = 300,000) | AID 743398; in the data active = activation above about 30%, passing the limit was not always enough; inconclusive = no clear call, values can overlap the other calls;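 also: 0% = neutral control wells and 100% = positive control wells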
HSF1 inh: HSF1 inhibition. NIH3T3-HGL HSE-luciferase, MG132-induced, luminescence 8 h; hits give low values. activity change, negative = inhibition, % at 7.5 µM (by protocol). actives 0.77% (n = 300,000). AID 2098;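 active = more than half of replicate wells show activity change below -50%, luminescence cut by over half; inconclusive = some wells, but at most half, below -50%; inactive = no replicate well below -50%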;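 also: luciferase reports HSF-1 transcriptional activity via heat shock element; 0% = median of DMSO wells and -100% = zero luminescence signal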
MITF act: activators of MITF-driven TRPM1 promoter activity in SK-MEL-5 cells; SK-MEL-5 TRPM1-promoter luciferase, 24 h; % of positive control, neutral wells = 0; activation, % at 12.5 µM; actives 0.75% (n = 300,000);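 active = mean activation of at least 80% with every replicate also reaching 80%; inconclusive = mean reaches 80% but some replicate falls short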;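 also: 0% = neutral control wells and 100% = parthenolide positive control wells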
Starred values were filed as active, the others as inactive; ? = inconclusive; . = no result shown.

SMILES	HSF-1 act	esBAF inh	Wnt act	HSF1 inh	MITF act
CO[C@@H](CN(C)C(=O)c1ccc2c(c1)OCO2)[C@H](C)CN([C@H](C)CO)S(=O)(=O)c1ccc(C)cc1	.	0	.	.	.
O=C(CCc1nc2ccccc2c(=O)[nH]1)NCc1ccco1	-71	.	-2	-65*	-4
CCCc1[nH]nc2c1C(c1cc(OC)cc(OC)c1)C(C#N)=C(N)O2 (configuration not stated)	14	-5	4	2	.
CCn1c(-c2ccc(N)cc2)nc2ccccc21	-7	22	12	-10	30
Nc1c(C(=O)N/N=C/c2ccccc2)cnn1-c1ccccc1	21	48*	0	9	64
O=C(CNC(=O)c1ccccc1)NCC(=O)OCC(=O)c1ccc(F)cc1	3	.	-2	-2	7
Cc1ccc(NC(=O)CC2Nc3ccccc3NC2=O)cc1Cl (configuration not stated)	.	39	0	.	-1
Cc1cccc(NC(=O)/C(C#N)=C/c2ccccc2O)n1	77*	?	29	28	?
CCc1nn(C(C)C(=O)NC(C)CCc2ccco2)c(=O)c2cc3occc3n12 (configuration not stated)	129*	0	.	66	-8
Cc1ccc(-c2csc(NC(=O)CSc3nc(C)cc(=O)[nH]3)n2)cc1	9	.	.	9	.
O=C(Cn1cnc2sc(-c3ccccc3)cc2c1=O)N1CCOCC1	-9	19	-2	-8	11
C[C@H]1CN([C@@H](C)CO)C(=O)Cc2cc(NC(=O)Nc3cccc4ccccc34)ccc2O[C@H]1CN(C)S(=O)(=O)c1cccs1	.	-2	.	.	.
Cc1cc(NC(=O)CSc2c3c(nc4ccccc24)CCC3)no1	72*	6	-5	57	-14
Cc1ccc(C(=O)O)cc1NC(=S)NC(=O)c1ccc(-c2ccc(Cl)cc2)o1	7	.	2	4	7
COCC(=O)Nc1ccc2c(c1)OC[C@H](C)N(C(=O)c1ccccn1)C[C@H](C)[C@H](OC)CN(C)C2=O	.	-1	.	.	.
Cc1ccc(S(=O)(=O)N[C@@H]2CC[C@@H](CCNC(=O)c3ccc4c(c3)OCO4)O[C@@H]2CO)cc1	.	-1	.	.	.
Cc1ccnc(NC(=O)CC(NC(=O)c2ccccc2Cl)c2ccccc2)c1 (configuration not stated)	0	52*	-4	5	58
O=C(Nc1ccc(NC(=O)c2ccccc2F)cc1)c1cccs1	.	74*	37*	.	137*
O=C(CC(c1ccccc1O)N1CCCCC1)N1CCCCC1 (configuration not stated)	-2	.	39*	6	.
CN(C)C(=O)C[C@@H]1C=C[C@H](NC(=O)C2CC2)[C@@H](CO)O1	.	-4	.	.	.
Cc1cc(C)c(OCCCCn2cnc3ccccc3c2=O)c(C)c1	56*	2	.	23	1
Cc1n[nH]c(=S)n1/N=C/c1cccc(OCc2ccccc2)c1	6	.	1	1	13
O=C(NCc1ccc2c(c1)OCO2)[C@@H]1[C@@H](CO)[C@@H]2Cn3c(cccc3=O)[C@H]1N2Cc1cncnc1	.	3	.	.	.
O=C(O)c1cccc2c(/C=N/Nc3ccccn3)c[nH]c12	-11	-1	.	-14	6
Cc1cc(C(=O)CN2C(=O)NC3(CCCCC3C)C2=O)c(C)n1Cc1cccs1 (configuration not stated)	0	.	65*	-5	92*
SMILES	HSF-1 act	esBAF inh	Wnt act	HSF1 inh	MITF act
C[C@H](CO)N1C[C@H](C)[C@H](CN(C)S(=O)(=O)c2ccc3ccccc3c2)OCc2cn(nn2)CCCC1=O	.	3	.	.	.
O=C(NC(=S)Nc1ccc(N2CCOCC2)cc1)c1cccc(Cl)c1	26	.	-1	15	18
CCOc1ccc(NC(=S)N(CCc2ccncc2)C(C)C)cc1	-63	-3	-2	-53*	-7
CC(=O)N(C)C[C@H]1Oc2ncc(C#CCC3CCCC3)cc2C(=O)N([C@@H](C)CO)C[C@@H]1C	.	4	.	.	.
CC(NC(=O)/C=C/c1ccco1)c1nc2ccccc2n1Cc1cccc(Cl)c1 (configuration not stated)	70*	0	3	38	17
COCC(C)n1c(C)cc(C(=O)COC(=O)c2cc(=O)[nH]c3ccccc23)c1C (configuration not stated)	.	-57	-10	.	.
Cc1ccc(C(=O)NCCn2cc(SCC(=O)N3CCOCC3)c3ccccc32)cc1	-60	53*	-4	-48	.
CN1C(=O)c2cc(NC(=O)C3CCCCC3)ccc2OC[C@@H]2O[C@@H](CC(=O)NC3CCCC3)CC[C@H]21	.	-1	.	.	.
Cc1nnc(NC(=O)c2ccc3ccccc3c2)s1	37	.	40*	22	92*
COc1ccc(-c2noc(N3CCCC(C(=O)Nc4ccc(C(C)=O)cc4)C3)n2)cc1 (configuration not stated)	8	48*	6	14	48
COC(=O)N(C)c1nc2ccccc2s1	13	27	.	4	39
Cc1ccc(-n2c(C)cc(C(=O)COc3c(CO)cc(F)cc3CO)c2C)cc1C	56*	0	-2	11	-5
C[C@@H]1CCCCO[C@@H](CN(C)CC2CCCCC2)[C@H](C)CN([C@@H](C)CO)C(=O)c2cc(NC(=O)C3CCCCC3)ccc2O1	.	2	.	.	.
COc1ccc(CCNC(=O)c2nonc2N)cc1	61*	48*	9	41	.
Cn1cnc(S(=O)(=O)N2C[C@@H](O)COC[C@@H]3O[C@@H](CC(=O)NC4Cc5ccccc5C4)CC[C@H]32)c1	.	1	.	.	.
CC(C(=O)N1CCN(C(=O)c2ccco2)CC1)n1sc2ccccc2c1=O (configuration not stated)	16	3	2	12	3
CCn1c(O)c(/C=C2\C=Nc3ccccc32)sc1=O	74*	77*	39*	25	58
Cc1ccc(-n2nc(-c3ccccc3)cc2Nc2ccccc2N)cc1	-12	.	-7	-4	11
CCOc1ccc(N/C(C)=C/C(=O)c2ccc3c(c2)OCCO3)cc1	3	.	47*	-4	61
O=C(C[C@@H]1CC[C@H](NC(=O)c2cccc(F)c2)[C@@H](CO)O1)NCCN1CCCC1	.	0	.	.	.
